# KDM5B inh: Primary screen for KDM5B Histone Demethylases FDH-coupled qHTS. Lysine-specific demethylase 5B (Homo sapiens), Q9UGL1. KDM5B demethylase, FDH-coupled NADH fluorescence (FDH is formaldehyde dehydrogenase). Potency, µM (highest dose often 57.7 µM), actives largely listed as inhibitors. 220,000 compounds, 2.6% hits. AID 1347165, 2019; active = well fitted inhibition curve with a large enough effect; note: 0% is about no effect; nearly all actives have a fitted effect of over 70% in size
#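 Inhibition is measured as reduced NADH fluorescence generation from FDH coupling to formaldehyde release. Truncated KDM5BΔAP at 200 nM final acts on H3K4me3 peptide (12.5 µM in substrate mix) in pH 7.5 HEPES buffer with Tween-20, 30 min, room temperature.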
# * hit, by the source's call; i = inactive. The full list was thinned out, with hits kept by preference. Potency is the fitted concentration of half-maximal effect.
SMILES,KDM5B inh
O=C(c1ccco1)N1CCN(c2nc3ccc(Cl)cc3s2)CC1,i
CSc1nc(-c2ccccc2)c2ccccc2n1,i
CC1Oc2ccc(NC(=O)Cc3ccc(F)cc3)cc2CN(Cc2ccc(Cl)cc2)C1=O (configuration not stated),i
Nc1cc(N)nc(SCCC(=O)Nc2ccccc2F)n1,i
CCC(C(=O)NC1CCCCC1)n1c(SCc2cccc(F)c2)nc2ccncc21 (configuration not stated),i
O=C1CC2(CCN(C(=O)c3ccc(C(F)(F)F)cc3)CC2)Oc2cc(Cl)ccc21,i
Fc1ccc(-c2nc(CSc3ncn[nH]3)co2)cc1,i
Cc1ccc(C(=O)N(CC2CCN(Cc3ccccc3F)CC2)CC2CCCO2)s1 (configuration not stated),i
Cc1ccc(-n2ccc(=O)c(C(=O)Nc3cc(C(F)(F)F)ccc3Cl)n2)cc1,i
CSc1ncc(C(=O)N2CCC(c3nccn3CCN(C)C)CC2)cn1,i
CC(C)c1ccc(CC(=O)N2CCCc3ncc(C(=O)NCCN(C)C)cc32)cc1,i
Nc1nc(Nc2ccc(Br)cc2)sc1C(=O)c1cccc(Br)c1,i
CN(C)Cc1cn(C[C@H]2C[C@@H](NC(=O)c3nc4ccccc4s3)[C@H](O)[C@@H]2O)nn1,i
O=C(NCCN1CCN(C(=O)c2ccc(F)cc2)CC1)c1ccc(F)cc1,i
CC(=O)Nc1ccc(S(=O)(=O)N[C@H]2CO[C@H]3[C@@H]2OC[C@@H]3Nc2nccc(C(C)(C)C)n2)cc1,i
Cc1ccc(-c2cc(N3CCCN(C(=O)c4ccccn4)CC3)n[nH]2)cc1C,i
CN1CCN(CCNC(=O)CCc2ccc3c(c2)CN(S(C)(=O)=O)CCO3)CC1,i
COc1cccc(NC(=O)c2ccnc(-c3nnc4ccc(N5CCN(C)CC5)nn34)c2)c1,i
COc1ccc(CCC(=O)N[C@@H]2CN(c3ccncn3)C[C@H]2CN(C)C)cc1,i
COc1ccc(-c2cc(N3CCCN(C(=O)c4ccccc4OC)CC3)n[nH]2)cc1,i
CCOCCCNC(=O)N1CCC(Cc2nc(-c3ccncc3)n[nH]2)CC1,32µM*
O=C(O)C(c1c[nH]c2cc(Cl)ccc12)N1CCN(CCNc2cc(=O)oc3ccccc23)CC1 (configuration not stated),i
CCN(Cc1ccccc1)c1ccc(/C=N/NS(=O)(=O)c2cc(C)ccc2C)cc1,i
CCS(=O)(=O)Nc1ccc(C2(C(=O)NC3CCCC3)CCCCC2)cc1,i
Cc1noc(-c2cccn3c(CNC(=O)c4cccnc4)nnc23)n1,28µM*
SMILES,KDM5B inh
CCc1ccc2c(CN3C(=O)C(=O)N(C4CCCC4)C3=O)cc(=O)oc2c1,i
CN1[C@@H](CCC(=O)N2CCN(c3ccccn3)CC2)CNC(=O)[C@H]2NCC[C@H]21,35µM*
COc1ccc(-c2cn(C)c(=O)n3cc(COc4ccnn4C)nc23)cc1OC,35µM*
CN(CCOc1cccc(Cl)c1)Cc1nc(N)nc(N)n1,i
CCCCn1c(=O)[nH]c(=O)c2c1nc(CSc1nnnn1-c1ccc(C)cc1)n2CC,i
CC(=O)N1CCN(C(=O)c2cc(-c3ccc(F)cc3)nc3ccccc23)CC1,i
CCN(CC)Cc1cnc2c(C(=O)N3CCCCCCC3)cnn2c1,i
COC(=O)c1cccc(S(=O)(=O)Nc2ccc(Cl)c3cccnc23)c1,i
COC(=O)c1sc2ccccc2c1S(=O)(=O)N1CCN(c2cc(Cl)ccc2C)CC1,i
COC(=O)[C@@H]1Cc2c([nH]c3ccccc23)[C@H]2C[C@@H](NC(C)C)C[C@@H](c3ccc(C)cc3)N21,28µM*
COc1cccc(Nc2ncc3c(n2)C(C)(C(=O)NCc2cccnc2)CC3)c1 (configuration not stated),i
CC(=O)N1Cc2ccccc2CC2(CCN(Cc3ccccc3)C2)C1 (configuration not stated),i
N#Cc1ccc(OCC2CN(Cc3cccc(C(F)(F)F)c3)C(=O)c3c(ccnc3-c3ccc(OCC(=O)O)cc3)O2)cc1 (configuration not stated),i
O=[S+]1([O-])NCC2(CCN(Cc3cccnc3)CC2)Oc2ncccc21,i
O=C(CCCN1CCCCC1=O)N[C@@H]1[C@@H]2CCO[C@@H]2[C@@H]1C1CCCC1,i
Cc1ccc(CNC(=O)CCc2ncc(-c3ccc(F)cc3)o2)cc1,i
O=C(Cn1ccn2nc(-c3ccccc3)c(CO)c2c1=O)NCc1ccccc1Cl,20µM*
Cc1ccc(S(=O)(=O)NCC2CN(Cc3ccccc3)CCO2)c(Br)c1 (configuration not stated),i
CC(=O)Nc1cccc(C(=O)OCC(=O)N2CCOCC2)c1,i
CC(=O)N1CCCC(C(=O)NCc2nc(Cc3cccs3)no2)C1 (configuration not stated),i
CC(=O)c1cn(CC(=O)NCc2ccc(F)cc2)c2ccccc12,i
Fc1ccc(CN2CCC3(CC(Cc4ccccc4)=NO3)C2)cc1 (configuration not stated),32µM*
CC1=C/C(=N/Nc2nc3ccccc3[nH]2)CC1,i
CC(C)c1noc(-c2cccn3c(CNC(=O)c4ccccc4)nnc23)n1,22µM*
O=S(=O)(c1ccccc1)N1CCCC2(CC(c3ccccc3)=NO2)C1 (configuration not stated),i
SMILES,KDM5B inh
O=c1cc(-c2ccncc2)nc(-c2ccc(CN3CC[C@@H](O)C3)cc2)[nH]1,i
Cc1ccc(-n2cnc3cc(C(=O)NCCC4=CCCCC4)ccc32)c(C)c1,i
Cn1cncc1CNC(=O)c1cc(-c2ccc(F)cc2)cc2ncn(C)c12,28µM*
CCCNC(=O)Cc1csc2nc(C)c(-c3cc(C)n(-c4ccc(C(C)C)cc4)n3)c(=O)n12,28µM*
Cc1ccnc(NC(=O)Cc2nc(-c3ccccc3)oc2C)c1,i
Cc1ccccc1CC(CC(=O)O)C(=O)O (configuration not stated),i
CC(=O)c1c(C)[nH]c(C(=O)C(C)Sc2ccccc2Cl)c1C (configuration not stated),i
COCCOC1CCN(C(=O)NCc2ccccc2)CC1,i
CN(c1ccc(-c2csc(NC3CCCC3)n2)cc1)S(C)(=O)=O,i
COc1ccc(C(=O)Nc2ccc3n(c2=O)C[C@H]2C[C@@H]3CN(C(=O)CCCC(=O)O)C2)cc1,i
Cn1ncc2c(C(=O)NCc3cccnc3)cc(-c3ccc(Cl)cc3Cl)nc21,79µM*
Cc1[nH]c2ccc(F)cc2c1CCNC(=S)NC(C)(C)C,i
CN(C)C[C@@H]1CN(c2ccncn2)C[C@H]1NC(=O)Cc1ccsc1,i
O=C1CCC2(CCCO2)CCN1Cc1ccc(C(F)(F)F)cc1 (configuration not stated),i
CN1[C@@H](c2ccc(Cl)cc2)[C@@H](C(=O)NCCc2cnc[nH]2)C[C@@]1(C)C(=O)O,i
O=C(N1CCCCC1)C1(c2ccc(Cl)cc2)CCOCC1,i
Cc1cc(-c2nc(-c3ccc4c(c3)OCO4)no2)n[nH]1,i
O=C(O)c1ccc2oc(=O)n(Cc3ccccc3)c2c1,i
